Experimental data reported in the supplement of paper PMC6555819.

System: VDR:RXRa (NR concentration 270 nM, RXRa partner concentration 90 nM)
Assay: PBM binding z-score (relative to random genomic background probes); higher = stronger binding; sequences stand for … in GC…GCGATTGACAGCGTAGAATGAAGG
Description: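 Protein-binding microarray (Agilent 4x180K custom design, double-stranded 60-nt probes: 5' GC cap, 34-nt variable region, 24-nt constant primer region; full probe sequence given). Purified or IVT nuclear receptor:RXRα heterodimers (3:1 NR:RXRα, mostly 270:90 nM) or homodimers were incubated for 1 h in PBS with 2% milk and no ligand, then detected with Alexa488 antibodies. Fluorescence from o1-orientation probes (~5 replicates averaged) was converted to z-scores against 500 random hg19 background probes. Variable regions are seed direct-repeat (DR0–DR5) sites, all their single-nucleotide variants and half-site ablations.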

Row | Sequence | PBM binding z-score
1 | ACAGACAGGTGAATGAAGGTAACTCAGCTGGACG | -0.131
2 | CCTTACGGGTCACGAGGTTATAGCCCGACGAGCG | 5.11
3 | TCTCGGAGGACACGAAGCTCAGAGCTTTCCAGAG | -0.415
4 | ACTACCAGGCCAAGTTTGGGTCACTCAAACAAAG | 1.08
5 | GCTGCTAGGTCAACTGATGGTCCGCTAAAGCTCG | 1.31
6 | TCTTGTAGATCAAAGGTTAAGAAGGCCGAAGCCT | 2.65
7 | CCTACTGGGCCAAAAAGGTCATTGCTGCCGATAA | 4.46
8 | CCTGCTAGGTCAATCGTCAGCTAAAGCAGCTCGC | 0.744
9 | TGATTGAGGTTATAAGATCAGGGAACGTTGCAAA | 1.01
10 | ACTCGGAGGACAAAGGTCAGAGATACGCCAGTGA | 3.38
11 | CCGAGTAGGTTATGGTGCATTCAGGCAACGGTGA | 0.0938
12 | TCTATTCGTTGATTAGGGCAACCGAAACAGCGGA | 0.441
13 | AGTCAAAGTTCGTCTAGGTAACGTAAGATATGCT | 2.59
14 | CAATCTAGGTCACCGGAAGGTCAAAGTCCGCATG | 6.01
15 | GCGACTGGGGCATCAGCAGGTTACTATAACTTAA | 0.0645
16 | CCCACTGGGGCATAAGGTTACCATAAGCCAGCCC | -0.113
17 | TCTTGTAGATCAAAGGTTAAGAACGCCGAAGCCT | 1.47
18 | AGAATGAGGTTATTAAAATCAGGGAATTGCGGTC | 0.984
19 | AATACAGGGTTACTAGGCCAGAGTAGGTACGAAT | 0.824
20 | GCTCGGAGGACAACGTCAGAGCTTTGTCCGTAGA | -0.935

Row | Sequence | PBM binding z-score
21 | CTACCAAGGTGAACATGGTCGTTGATTACTATTC | 1.18
22 | GCAGACAGGTGAAACGCAGGTAACACAGGGTGGC | -0.439
23 | ATATGTAGGTTAAGGGTCATTCTGGTTGGTTCGC | 4.92
24 | AGAATGAGTTTAAGATCAGGGAAACAGAATACAT | 0.803
25 | CAGACTGGGGCATAAGGTTACCATAAGCCAGCCC | 0.497
26 | CCAGACAGGTGAGAAGGGAACTCAGCCTCGATTA | -0.443
27 | TAGCCTAGGTCAGATCGGGCCAGGATACGCTATA | 0.248
28 | CGTCCAAGGTCAGAGAGGTCAGTCAATGCCGAGT | 7.68
29 | TCTTGTAGATCAAAGGGTAAGAAAGCCGAAGCCT | 0.126
30 | GCGACTGGGGGATCAGCAGGTTACCATAACTTAA | 0.855
31 | ATATGTAGGTTATCGGTTCATTCAGTTTGCGCAT | 3.97
32 | GCAGACAGATGAAACGCAGGTAACTCAGGGTGGC | -0.643
33 | CTCGAAAGTTCGTGCTCAGGTGAGTATACCAAAC | 1.71
34 | CCTAATGGGCCACGAAAGGTCATTGATTCAGTGA | 4.33
35 | TCATATAGGAAAATGCTAGGTGAAAGTCCGATCT | 0.9
36 | CGAACTAGGTCATCCAGGACACTGAATACATTGA | 5.27
37 | ATACCAAGGTGATCGTGAGGTCGTTGAGACTAAC | 2.9
38 | TCTATTAGTTGATTAGGGCAACCTAAACAGCGGA | 0.744
39 | ATCTCTAGGTAAAAGTTCAGTGAATCCCGAGGAT | 1.31
40 | CAAACTAGGTCAAGAGGTCAAAGTACGCTTCCCG | 6.22
